For twelve molecules, growth results are on record in PubChem BioAssay (NCI).

What all share (experiment): NCI-60 one-dose screen, 48 h (100 = growth as untreated, 0 = no growth, -100 = all killed)
The test system of one assay is HCT-15 colon. Conditions: 10 µM unless noted.
The subject of another assay is SNB-75 CNS. The following applies: 10 µM unless noted.
Another assay deals with SNB-19 CNS. The following applies: 10 µM unless noted.
Another assay relates to U251 CNS. The following applies: 10 µM unless noted.
In the next assay the test system is SK-MEL-5 melanoma. The following applies: 10 µM unless noted.
For another assay, the system named is LOX IMVI melanoma. The following applies: 10 µM unless noted.
The test system of a further assay is SK-MEL-28 melanoma. Conditions: 10 µM unless noted.
For the next assay, the system named is EKVX NSCLC. The following applies: 10 µM unless noted.
A further assay relates to SN12C renal. The following applies: 10 µM unless noted.
The subject of a further assay is UO-31 renal. The following applies: 10 µM unless noted.
The test system of another assay is TK-10 renal. The following applies: 10 µM unless noted.
Another assay relates to ACHN renal. The following applies: 10 µM unless noted.
The subject of the next assay is CAKI-1 renal. Conditions: 10 µM.
Another assay deals with CCRF-CEM leukemia. The following applies: 10 µM unless noted.
The next assay relates to MOLT-4 leukemia. The following applies: 10 µM unless noted.
The subject of the next assay is PC-3 prostate. The following applies: 10 µM unless noted.
A further assay concerns UACC-62 melanoma. Conditions: 10 µM unless noted.
The test system of a further assay is SK-MEL-2 melanoma. Conditions: 10 µM unless noted.
The next assay has as its system A498 renal. Conditions: 10 µM unless noted.
The test system of another assay is HT29 colon. The following applies: 10 µM unless noted.

Molecules are shown by their SMILES. The panel holds about 83,000 compounds, 20% with a hit somewhere; the sample as a whole holds those more often.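 Testing used 96-well plates and a 48-hour single-concentration exposure. Example: -40 means 40% of the starting cells died.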 Unmarked numbers belong to inactive results. Activity calls are given as the source filed them. How the source made its calls: active means growth percent below 10; inactive means the rest.

Regarding `O=C1Nc2ccc(Cl)cc2/C1=C/c1ccc(OCc2ccc(Br)cc2F)cc1`, the growth was 102% in the assay with HCT-15 colon; 100% in the assay on SNB-75 CNS; 100% in the assay on SNB-19 CNS; 97.4% in the assay with U251 CNS; 92.6% in the assay on SK-MEL-5 melanoma; 92.7% with LOX IMVI melanoma. The growth is 105% with SK-MEL-28 melanoma; 97.5% in the assay on EKVX NSCLC; 103% with SN12C renal; 84.4% in the assay on UO-31 renal; 116% with TK-10 renal; 103% in the assay on ACHN renal. In addition, the growth in the assay on CAKI-1 renal is 84.3%; in the assay with CCRF-CEM leukemia it was 94.2%; in the assay with MOLT-4 leukemia it was 98.9%.

In the case of `CC1(C)CC[C@]2(C(=O)N3CCCN(CC#N)CC3)CC[C@]3(C)C(=CC[C@@H]4[C@@]5(C)CC[C@H](O)C(C)(C)[C@@H]5CC[C@]43C)[C@H]2C1`, the growth with HCT-15 colon was 19.1%; with SNB-75 CNS, 90.5%; with SNB-19 CNS it was 78.3%; in the assay on U251 CNS, 56.1%; in the assay with PC-3 prostate, 26.7%; in the assay on SK-MEL-5 melanoma, 32.2%. Besides, the growth with UACC-62 melanoma was 54.6%; in the assay with LOX IMVI melanoma, -83.7% (active); in the assay on SK-MEL-28 melanoma it was 72%; in the assay on SK-MEL-2 melanoma it was 76.8%; in the assay on EKVX NSCLC, 91.2%; in the assay with UO-31 renal, 63.7%. The growth in the assay on TK-10 renal was 81.7%; in the assay with ACHN renal, 59%; in the assay on CAKI-1 renal, 43.7%; with A498 renal, 39.8%; with CCRF-CEM leukemia, 18.2%; in the assay with MOLT-4 leukemia it was 19.1%.

Take `O=S(=O)(Nc1ccc(C2CC2)cc1)c1ccc(-c2cnc(C3CC3)o2)cc1`: the growth in the assay with SNB-75 CNS was 53.8%; with SNB-19 CNS, 73.7%; with U251 CNS it was 68.7%; in the assay with PC-3 prostate it was 63.1%; in the assay on SK-MEL-5 melanoma, 74.7%; in the assay with UACC-62 melanoma it was 48.5%. Also, the growth was 55.7% with LOX IMVI melanoma; 73.2% with SK-MEL-28 melanoma; 64.8% with SK-MEL-2 melanoma; 78.4% in the assay on EKVX NSCLC; 71.3% with UO-31 renal; 101% in the assay on TK-10 renal. The growth in the assay on ACHN renal is 87.6%; in the assay with CAKI-1 renal, 27.5%; in the assay on A498 renal, 60%; in the assay with CCRF-CEM leukemia, 57.9%; in the assay on MOLT-4 leukemia, 41.3%.

Take `O=C(Nc1ccccc1)Nc1nc2ccc([N+](=O)[O-])cc2s1`: the growth in the assay on HT29 colon is 9.17% (active); with SNB-19 CNS, 13.9%; in the assay on U251 CNS it was 6.41% (active); in the assay on PC-3 prostate, 4% (active); with SK-MEL-5 melanoma, -46.5% (active); with UACC-62 melanoma, 1.73% (active). Further, the growth is 20.2% in the assay on SK-MEL-28 melanoma; -10.8% (active) in the assay with SK-MEL-2 melanoma; 8.64% (active) in the assay with EKVX NSCLC; 2.88% (active) in the assay on SN12C renal; 8.95% (active) in the assay on UO-31 renal; 5.92% (active) with TK-10 renal. Moreover, the growth was 3.7% (active) in the assay on ACHN renal, 3.46% (active) in the assay with CAKI-1 renal, 14.7% with CCRF-CEM leukemia and 11.6% in the assay with MOLT-4 leukemia.

Regarding `ClC(Cl)c1nc(-c2cccs2)n2nc(-c3ccccc3)cc2n1`, the growth is -3.99% (active) in the assay on HT29 colon; 48% in the assay with SNB-75 CNS; -5.22% (active) in the assay on SNB-19 CNS; -9.39% (active) in the assay on U251 CNS; -32.3% (active) in the assay with PC-3 prostate; 89.8% in the assay on SK-MEL-5 melanoma. Also, the growth with UACC-62 melanoma was 23.6%; in the assay with LOX IMVI melanoma, 83.5%; in the assay on SK-MEL-28 melanoma it was -45.9% (active); in the assay with SK-MEL-2 melanoma, 77.6%; in the assay on EKVX NSCLC it was -26.8% (active); in the assay on SN12C renal, 50.6%. Moreover, the growth in the assay on UO-31 renal is -53.7% (active); in the assay with TK-10 renal it was -10.8% (active); in the assay on ACHN renal, -23.5% (active); in the assay with CAKI-1 renal it was -15% (active); with A498 renal, -78.5% (active); with CCRF-CEM leukemia, 67.9%. In the assay on MOLT-4 leukemia, the growth was 44%.

`CN1CCN(c2ccc(NC(=O)Nc3ccc4c(ccn4-c4cccc(C(N)=O)n4)c3)cc2C(F)(F)F)CC1`: the growth is 5.77% (active) with HT29 colon; 82.2% with SNB-75 CNS; 53.2% in the assay on SNB-19 CNS; 33.8% with U251 CNS; 50.9% in the assay with PC-3 prostate; 75% in the assay on SK-MEL-5 melanoma. For the same molecule, the growth is -27.7% (active) with LOX IMVI melanoma; -53.6% (active) in the assay on SK-MEL-28 melanoma; 21.1% in the assay with SK-MEL-2 melanoma; 78.4% with EKVX NSCLC; 84.1% with SN12C renal; 75.6% with UO-31 renal. Further, the growth in the assay with TK-10 renal is 97.4%; with ACHN renal, 71.8%; with CAKI-1 renal, 87.1%; in the assay on A498 renal it was 85.3%; in the assay on CCRF-CEM leukemia it was 8.43% (active); in the assay on MOLT-4 leukemia it was 3.75% (active).

As to `COc1cc(C(=O)c2cc(C(C)=O)c3c4ccccc4ccn23)cc(OC)c1OC`, the growth with HT29 colon is 39.6%; with SNB-75 CNS, 45.3%; with SNB-19 CNS, 64.3%; in the assay with U251 CNS, 73.6%; in the assay on PC-3 prostate, 48.1%; with SK-MEL-5 melanoma, 22.9%. For the same molecule, the growth with UACC-62 melanoma is 38%; in the assay with LOX IMVI melanoma it was 58.4%; in the assay with SK-MEL-28 melanoma, 80.9%; with SK-MEL-2 melanoma, 51.5%; in the assay on SN12C renal it was 74.4%; in the assay on UO-31 renal, 43.3%. Moreover, the growth is 70.3% in the assay on TK-10 renal; 71.8% with ACHN renal; 30.2% in the assay on CAKI-1 renal; 34% in the assay on A498 renal; 48.9% with CCRF-CEM leukemia; 34.6% with MOLT-4 leukemia.

As to `Cn1cc(-c2nnc(N)nc2-c2cn(C)c3ccc(F)cc23)c2cc(F)ccc21`, the growth was 64.4% with SNB-75 CNS; 91% with SNB-19 CNS; 83.2% in the assay on U251 CNS; 95.2% in the assay on PC-3 prostate; 91% with SK-MEL-5 melanoma; 94.6% in the assay with UACC-62 melanoma. Moreover, the growth with LOX IMVI melanoma was 98.4%; in the assay with SK-MEL-2 melanoma it was 97%; in the assay with EKVX NSCLC, 101%; with SN12C renal it was 89.2%; in the assay with UO-31 renal, 82.6%; in the assay with TK-10 renal, 91.4%. The growth was 100% with ACHN renal, 79.7% with CAKI-1 renal, 100% in the assay on CCRF-CEM leukemia and 79.1% in the assay on MOLT-4 leukemia.

On to `CC1OC(O[C@@H]2[C@H](O)C(CO)OC(O[C@H]3COC(O[C@H]4CC[C@]5(C)[C@H]6CC[C@]78OC[C@@]9(CC[C@](C)(C=O)C[C@H]97)C(=O)C[C@@]8(C)[C@]6(C)CC[C@H]5C4(C)C)[C@@H](O)[C@@H]3O)[C@H]2OC2OC[C@@H](O)[C@@H](O)[C@@H]2O)[C@@H](O)[C@@H](O)[C@H]1O` (stereo partly drawn), for which the growth with SNB-75 CNS is 81.4%; with SNB-19 CNS, 90.2%; in the assay with U251 CNS, 95.8%; with PC-3 prostate, 81.4%; in the assay with LOX IMVI melanoma, 88.1%; with SK-MEL-2 melanoma, 99.4%. Also, the growth with EKVX NSCLC was 89.2%; in the assay on UO-31 renal it was 75.2%; in the assay with ACHN renal, 97.1%; in the assay with CAKI-1 renal it was 84.8%; with A498 renal, 132%; in the assay on CCRF-CEM leukemia it was 80.5%. The growth in the assay on MOLT-4 leukemia is 63.6%.

Turning to `CN1CCN(Cc2ccc(NC(=O)c3cncc(C#Cc4cnc5ccc(O[C@H]6CCOC6)nn45)c3)cc2C(F)(F)F)CC1`, the growth is -67.8% (active) with HT29 colon; -95.9% (active) in the assay on SNB-75 CNS; -69.2% (active) in the assay with SNB-19 CNS; -85.4% (active) in the assay with U251 CNS; -9.05% (active) with PC-3 prostate; -95.2% (active) in the assay with SK-MEL-5 melanoma. For the same molecule, the growth with UACC-62 melanoma was -45.3% (active); with LOX IMVI melanoma, -88.1% (active); in the assay with SK-MEL-28 melanoma, -80.3% (active); with SK-MEL-2 melanoma, -88% (active); in the assay with EKVX NSCLC it was -69.7% (active); in the assay with SN12C renal, -48.4% (active). In addition, the growth in the assay with UO-31 renal was -94% (active); in the assay on TK-10 renal, -87.2% (active); in the assay on ACHN renal, -97.1% (active); in the assay on CAKI-1 renal, -96.2% (active); with A498 renal, -92.9% (active); in the assay with CCRF-CEM leukemia, 2.84% (active). Also, in the assay on MOLT-4 leukemia, the growth is -1.92% (active).

As for `CCOC(=O)c1nn(-c2ccccc2)c(=O)c2c(N)c(C#N)c(-c3cccs3)cc12`, the growth with HT29 colon is 61.9%; in the assay with SNB-75 CNS it was -8.81% (active); in the assay with SNB-19 CNS, 70.5%; in the assay with U251 CNS it was 77.3%; in the assay on PC-3 prostate, 79.9%; with SK-MEL-5 melanoma, 96.4%. The growth was 85.8% in the assay with UACC-62 melanoma; 99.9% in the assay on SK-MEL-28 melanoma; 98.4% in the assay on SK-MEL-2 melanoma; 83.9% in the assay with EKVX NSCLC; 75.1% in the assay on SN12C renal; 50.9% in the assay on UO-31 renal. The growth in the assay with TK-10 renal was 115%; in the assay with ACHN renal it was 54.4%; in the assay with CAKI-1 renal, 62.8%; with CCRF-CEM leukemia, 99.5%; with MOLT-4 leukemia, 97%.

For `Nc1nc(-c2cccc([N+](=O)[O-])c2)c(N=Nc2cccc(Cl)c2)s1`, the growth with HT29 colon is 40.7%; in the assay with SNB-75 CNS it was 40.3%; in the assay on SNB-19 CNS, 73.9%; with U251 CNS it was 44.3%; in the assay on PC-3 prostate, 37.6%; with SK-MEL-5 melanoma it was 39.9%. In addition, the growth in the assay with UACC-62 melanoma is 32.9%; in the assay with LOX IMVI melanoma, 24.5%; in the assay with SK-MEL-28 melanoma, 75.6%; in the assay with EKVX NSCLC, 41.9%; in the assay with SN12C renal, 53.2%; in the assay on UO-31 renal, 33.5%. In addition, the growth is 71.7% in the assay with TK-10 renal; 48.6% in the assay with ACHN renal; 23.2% in the assay on CAKI-1 renal; 36% with CCRF-CEM leukemia; 26.5% in the assay with MOLT-4 leukemia.
